# Test results published in PubChem BioAssay (NCI).
# Compounds without any hit were thinned out: in the full panel of roughly 79,000, 15% have a hit. Unmarked numbers belong to inactive results. Activity calls are given as the source filed them. Cut-off read from the data, not from the text of the source: active = growth inhibition above about 70%; inactive = the rest.
# Tests used:
# [1] = NCI Yeast Anticancer Drug Screen. Data for the wt1 strain (AID 149);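 note: 0% = growth of vehicle-treated wt1 cultures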; details: S. cerevisiae wt1 strain (SPY 50644) growth inhibition, hits give high values
# Procedure, shortened: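 The wt1 strain was treated with compounds, and growth was compared with vehicle-treated cultures to give inhibition.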
# [2] = NCI Yeast Anticancer Drug Screen. Data for the rad50EPP+ strain (AID 151);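 note: 0% = growth of vehicle-treated control cultures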; details: S. cerevisiae rad50 mutant strain, hits give high values
# Procedure, shortened: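 Read-out is yeast growth inhibition relative to vehicle; cells used were the rad50EPP+ strain.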
# [3] = NCI Yeast Anticancer Drug Screen. Data for the rad50 strain (AID 155);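 note: 0% = growth of vehicle-only cultures of the same strain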; details: S. cerevisiae rad50 strain growth inhibition, hits give high values
# Procedure, shortened: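 Cells are treated with compound, grown, and their growth is then scored against vehicle-only cultures of the same repair-deficient yeast strain.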
# [4] = NCI Yeast Anticancer Drug Screen. Data for the mec2-1 strain (AID 157); details: S. cerevisiae mec2-1 strain, hits give high values
# Procedure, shortened: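 Using mec2-1 yeast: add compound, measure growth, express inhibition versus vehicle-treated cultures.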
# [5] = NCI Yeast Anticancer Drug Screen. Data for the rad14 strain (AID 159);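 note: 0% = growth of vehicle-treated control cultures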; details: S. cerevisiae rad14 strain growth inhibition, hits give high values
# Procedure, shortened: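 Readout: yeast growth inhibition, referenced to vehicle-only cultures. Strain bears a defined alteration in DNA damage repair.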
# [6] = NCI Yeast Anticancer Drug Screen. Data for the sgs1 mgt1 strain (AID 161);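 note: 0% = growth of cultures given vehicle only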; details: S. cerevisiae sgs1 mgt1 strain, hits give high values
# Procedure, shortened: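 This yeast growth screen uses a strain with defined DNA-repair lesions; compound-treated growth is compared with vehicle-treated growth.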
# [7] = NCI Yeast Anticancer Drug Screen. Data for the CLN2oe strain (AID 163);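 note: 0% = growth of vehicle-only control cultures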; details: S. cerevisiae CLN2oe strain, hits give high values
# Procedure, shortened: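 Whole-cell yeast growth assay. A strain engineered for altered cell-cycle control received compound, and inhibition relative to vehicle-treated cultures was recorded.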
# [8] = NCI Yeast Anticancer Drug Screen. Data for the cln2 rad14 strain (AID 165);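 note: 0% = growth equal to vehicle treated cultures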; details: S. cerevisiae cln2 rad14 strain, hits give high values
# Procedure, shortened: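 Yeast strain cln2 rad14, bearing defects in cell cycle control and DNA repair, serves as the test system; values reflect growth inhibition compared with vehicle.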
# [9] = NCI Yeast Anticancer Drug Screen. Data for the bub3 strain (AID 167); details: S. cerevisiae bub3 mutant strain, hits give high values
# Procedure, shortened: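 Part of a panel of yeast mutants defective in DNA damage repair or cell cycle regulation. Each strain is grown with compound, and inhibition is calculated relative to solvent-treated cultures.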
# [10] = NCI Yeast Anticancer Drug Screen. Data for the wt2 strain (AID 169);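 note: 0% = growth of vehicle-treated yeast cultures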; details: S. cerevisiae wt2 strain growth inhibition, hits give high values
# Procedure, shortened: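 Treated yeast vs. vehicle-treated yeast: growth inhibition determined.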
# [11] = NCI Yeast Anticancer Drug Screen. Data for the mlh1 strain (AID 171);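 note: 0% = growth of vehicle-treated control cultures of the same strain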; details: S. cerevisiae mlh1 strain growth inhibition, hits give high values
# Procedure, shortened: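 A yeast strain with a defined genetic lesion serves as the test organism. Cultures receive compound or vehicle, and growth is measured.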
# [12] = NCI Yeast Anticancer Drug Screen. Data for the sgs1 strain (AID 173);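 note: 0% = growth of vehicle-only control cultures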; details: S. cerevisiae sgs1 mutant, hits give high values
# Procedure, shortened: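 A genetically defined yeast mutant is incubated with the test compound, and its growth is compared to that of the same strain given vehicle.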
# [13] = NCI Yeast Anticancer Drug Screen. Data for the mlh1 rad18 strain (AID 175); details: S. cerevisiae mlh1 rad18 strain growth inhibition, hits give high values
# Procedure, shortened: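 Steps: expose repair-defective yeast to compound; measure growth; express inhibition against vehicle-treated controls.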
# [14] = NCI Yeast Anticancer Drug Screen. Data for the rad18 strain (AID 177); details: S. cerevisiae rad18 mutant growth inhibition, hits give high values
# Procedure, shortened: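 Measured value is growth inhibition of a yeast strain bearing a DNA repair alteration, referenced to vehicle-treated cells.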
# [15] = NCI Yeast Anticancer Drug Screen. Data for the rad52 strain (AID 147);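 note: 0% = growth of vehicle-treated control cultures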; details: S. cerevisiae rad52 mutant growth inhibition, hits give high values
# Procedure, shortened: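 Here a repair-compromised yeast strain receives each compound; its growth is then quantified and normalised to vehicle-only controls.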
# [16] = at 5.0 µM (retest, dose inferred, filed as 0.5)
# [17] = at 50.0 µM (retest, dose inferred, filed as 5.0)
compound,measurement,setting,value
CCCCCCCCCCCCCC(=O)OC(C)CCC1CCCO1 (stereo not drawn),growth inhibition,[1]; at 1.2 µM,-3%
same,growth inhibition,[1]; at 3.7 µM,-2%
same,growth inhibition,[1]; at 11.0 µM,-1%
same,growth inhibition,[1]; at 33.0 µM,-1%
same,growth inhibition,[1]; at 100.0 µM,-3%
same,growth inhibition,[2]; at 1.2 µM,2%
same,growth inhibition,[2]; at 3.7 µM,2%
same,growth inhibition,[2]; at 11.0 µM,-2%
same,growth inhibition,[2]; at 33.0 µM,-4%
same,growth inhibition,[2]; at 100.0 µM,-6%
same,growth inhibition,[3]; at 1.2 µM,1%
same,growth inhibition,[3]; at 3.7 µM,0%
same,growth inhibition,[3]; [16],3%
same,growth inhibition,[3]; at 11.0 µM,0%
same,growth inhibition,[3]; at 33.0 µM,-7%
same,growth inhibition,[3]; [17],15%
same,growth inhibition,[3]; at 50.0 µM,19.4%
same,growth inhibition,[3]; at 100.0 µM,-4%
same,growth inhibition,[4]; at 1.2 µM,0%
same,growth inhibition,[4]; at 3.7 µM,-1%
same,growth inhibition,[4]; [16],13%
same,growth inhibition,[4]; at 11.0 µM,-6%
same,growth inhibition,[4]; at 33.0 µM,1%
same,growth inhibition,[4]; [17],5%
same,growth inhibition,[4]; at 50.0 µM,23.5%
same,growth inhibition,[4]; at 100.0 µM,-1%
same,growth inhibition,[5]; at 1.2 µM,-2%
same,growth inhibition,[5]; at 3.7 µM,-6%
same,growth inhibition,[5]; at 11.0 µM,0%
same,growth inhibition,[5]; at 33.0 µM,3%
same,growth inhibition,[5]; at 100.0 µM,-4%
same,growth inhibition,[6]; [16],3%
same,growth inhibition,[6]; [17],25%
same,growth inhibition,[6]; at 50.0 µM,13.2%
same,growth inhibition,[7]; at 1.2 µM,1%
same,growth inhibition,[7]; at 3.7 µM,2%
same,growth inhibition,[7]; at 11.0 µM,2%
same,growth inhibition,[7]; at 33.0 µM,4%
same,growth inhibition,[7]; at 100.0 µM,14%
same,growth inhibition,[8]; [16],81% (active)
same,growth inhibition,[8]; [17],39%
same,growth inhibition,[8]; at 50.0 µM,37.1%
same,growth inhibition,[9]; at 1.2 µM,1%
same,growth inhibition,[9]; at 3.7 µM,-1%
same,growth inhibition,[9]; [16],31%
same,growth inhibition,[9]; at 11.0 µM,-1%
same,growth inhibition,[9]; at 33.0 µM,-1%
same,growth inhibition,[9]; [17],1%
same,growth inhibition,[9]; at 50.0 µM,34.6%
same,growth inhibition,[9]; at 100.0 µM,-1%
same,growth inhibition,[10]; at 1.2 µM,-3%
same,growth inhibition,[10]; at 3.7 µM,-3%
same,growth inhibition,[10]; at 11.0 µM,-2%
same,growth inhibition,[10]; at 33.0 µM,-3%
same,growth inhibition,[10]; at 100.0 µM,-6%
same,growth inhibition,[11]; at 1.2 µM,-1%
same,growth inhibition,[11]; at 3.7 µM,3%
same,growth inhibition,[11]; at 11.0 µM,2%
same,growth inhibition,[11]; at 33.0 µM,3%
same,growth inhibition,[11]; at 100.0 µM,4%
same,growth inhibition,[12]; at 1.2 µM,-1%
same,growth inhibition,[12]; at 3.7 µM,1%
same,growth inhibition,[12]; at 11.0 µM,1%
same,growth inhibition,[12]; at 33.0 µM,3%
same,growth inhibition,[12]; at 100.0 µM,1%
same,growth inhibition,[13]; [16],-2%
same,growth inhibition,[13]; [17],37%
same,growth inhibition,[13]; at 50.0 µM,20.8%
same,growth inhibition,[14]; at 1.2 µM,0%
same,growth inhibition,[14]; at 3.7 µM,1%
same,growth inhibition,[14]; at 11.0 µM,-3%
same,growth inhibition,[14]; at 33.0 µM,-4%
same,growth inhibition,[14]; at 100.0 µM,-5%
OCCNCCOc1ccc(/C(=C(/Cl)c2ccccc2)c2ccccc2)cc1,growth inhibition,[15]; at 1.2 µM,-38%
same,growth inhibition,[15]; at 3.7 µM,-36%
same,growth inhibition,[15]; at 11.0 µM,-20%
same,growth inhibition,[15]; at 33.0 µM,98% (active)
same,growth inhibition,[15]; at 100.0 µM,97% (active)
same,growth inhibition,[2]; at 1.2 µM,-34%
same,growth inhibition,[2]; at 3.7 µM,-28%
same,growth inhibition,[2]; at 11.0 µM,-56%
same,growth inhibition,[2]; at 33.0 µM,70% (active)
same,growth inhibition,[2]; at 100.0 µM,98% (active)
same,growth inhibition,[3]; at 1.2 µM,12%
same,growth inhibition,[3]; at 3.7 µM,1%
same,growth inhibition,[3]; [16],40%
same,growth inhibition,[3]; at 11.0 µM,29%
same,growth inhibition,[3]; at 33.0 µM,98% (active)
same,growth inhibition,[3]; [17],98% (active)
same,growth inhibition,[3]; at 50.0 µM,87.1% (active)
same,growth inhibition,[3]; at 100.0 µM,97% (active)
same,growth inhibition,[4]; at 1.2 µM,-28%
same,growth inhibition,[4]; at 3.7 µM,-32%
same,growth inhibition,[4]; [16],3%
same,growth inhibition,[4]; at 11.0 µM,-2%
same,growth inhibition,[4]; at 33.0 µM,98% (active)
same,growth inhibition,[4]; [17],99% (active)
same,growth inhibition,[4]; at 50.0 µM,94.3% (active)
same,growth inhibition,[4]; at 100.0 µM,97% (active)
same,growth inhibition,[5]; at 1.2 µM,-9%
same,growth inhibition,[5]; at 3.7 µM,-8%
same,growth inhibition,[5]; at 11.0 µM,76% (active)
same,growth inhibition,[5]; at 33.0 µM,98% (active)
same,growth inhibition,[5]; at 100.0 µM,97% (active)
same,growth inhibition,[6]; [16],36%
same,growth inhibition,[6]; [17],98% (active)
same,growth inhibition,[6]; at 50.0 µM,93.8% (active)
same,growth inhibition,[7]; at 1.2 µM,-13%
same,growth inhibition,[7]; at 3.7 µM,0%
same,growth inhibition,[7]; at 11.0 µM,25%
same,growth inhibition,[7]; at 33.0 µM,99% (active)
same,growth inhibition,[7]; at 100.0 µM,98% (active)
same,growth inhibition,[8]; [16],59%
same,growth inhibition,[8]; [17],98% (active)
same,growth inhibition,[8]; at 50.0 µM,93.2% (active)
same,growth inhibition,[9]; at 1.2 µM,-8%
same,growth inhibition,[9]; at 3.7 µM,-5%
same,growth inhibition,[9]; [16],32%
same,growth inhibition,[9]; at 11.0 µM,13%
same,growth inhibition,[9]; at 33.0 µM,99% (active)
same,growth inhibition,[9]; [17],99% (active)
same,growth inhibition,[9]; at 50.0 µM,92.7% (active)
same,growth inhibition,[9]; at 100.0 µM,97% (active)
same,growth inhibition,[10]; at 1.2 µM,-47%
same,growth inhibition,[10]; at 3.7 µM,-48%
same,growth inhibition,[10]; at 11.0 µM,-6%
same,growth inhibition,[10]; at 33.0 µM,98% (active)
same,growth inhibition,[10]; at 100.0 µM,97% (active)
same,growth inhibition,[11]; at 1.2 µM,7%
same,growth inhibition,[11]; at 3.7 µM,12%
same,growth inhibition,[11]; at 11.0 µM,67%
same,growth inhibition,[11]; at 33.0 µM,98% (active)
same,growth inhibition,[11]; at 100.0 µM,98% (active)
same,growth inhibition,[12]; at 1.2 µM,-15%
same,growth inhibition,[12]; at 3.7 µM,-23%
same,growth inhibition,[12]; at 11.0 µM,32%
same,growth inhibition,[12]; at 33.0 µM,98% (active)
same,growth inhibition,[12]; at 100.0 µM,98% (active)
same,growth inhibition,[14]; at 1.2 µM,-8%
same,growth inhibition,[14]; at 3.7 µM,-6%
same,growth inhibition,[14]; at 11.0 µM,24%
same,growth inhibition,[14]; at 33.0 µM,98% (active)
same,growth inhibition,[14]; at 100.0 µM,98% (active)
